D3 ag: agonists of human D3 dopamine receptor; P35462; D3R DiscoveRx beta-arrestin cells, luminescence, 90 min; max activation, %; 410,000 compounds, 0.58% hits; in the data active = max activation above about 30%
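Cells at 1500/well, incubated overnight, then treated with pinned compounds (dopamine as control) for 90 min at 37 degrees C. DiscoveRx reagent added for 30 - 60 minutes at room temperature; luminescence read.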
TSHR antagonist: antagonists of human thyroid stimulating hormone receptor; P16473; TSHR-expressing cells, TSH-stimulated cAMP HTRF, 2 h; active compounds read low; activity change, negative = inhibition, % at 11.5 µM; 330,000 compounds, 0.2% hits;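 active = activity change below a set negative limit, meaning inhibition stronger than a set level, cut at about -70% in these data; inconclusive = activity change between two set negative limits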
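Antagonism was scored as loss of TSH-driven cAMP in TSHR cells, stimulated with 4nM TSH (EC80) for 2 hours at 37 deg C and detected by homogeneous HTRF competition immunoassay.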
B2AR arrestin: recruits beta-arrestin to the human beta2-adrenergic receptor; Potency, µM (highest dose often 46.1 µM), most hits filed as activators; P07550; beta-arrestin recruitment to beta2AR, cell-based reporter; 330,000 compounds, 0.02% hits; active = well fitted activation curve with a large enough effect; inconclusive = small, poorly fitted or top-dose-only effect; also: nearly all actives have a fitted effect of over 65% in size
Target sequence (P07550 whole entry, looked up): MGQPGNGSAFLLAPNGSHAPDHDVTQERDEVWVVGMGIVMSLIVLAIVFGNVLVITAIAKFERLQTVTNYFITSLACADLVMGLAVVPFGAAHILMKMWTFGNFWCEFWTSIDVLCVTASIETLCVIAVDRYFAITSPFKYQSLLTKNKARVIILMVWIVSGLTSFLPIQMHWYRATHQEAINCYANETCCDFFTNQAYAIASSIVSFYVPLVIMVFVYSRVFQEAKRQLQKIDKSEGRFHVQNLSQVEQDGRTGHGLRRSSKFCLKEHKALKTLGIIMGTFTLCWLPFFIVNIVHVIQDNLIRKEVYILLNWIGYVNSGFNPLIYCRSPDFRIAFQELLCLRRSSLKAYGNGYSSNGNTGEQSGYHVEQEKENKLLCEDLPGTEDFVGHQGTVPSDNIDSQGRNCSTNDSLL
DRD3 antagonist: antagonists of human D3 dopamine receptor; D3R cells, DiscoveRx beta-arrestin luminescence, antagonist mode; active compounds read low; max response, negative = inhibition, %; 360,000 compounds, 2.5% hits; in the data active = max response below about -50%; inconclusive = no clear call, values can overlap the other calls
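Cells expressing the human receptor were seeded at 1500 cells/well, incubated overnight at 37 degrees C in 5% CO2, then exposed to library compounds with dopamine controls for 90 minutes at 37 degrees C before luminescent detection.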
Of the large screens only hits and unclear results are named; the others gave an inactive call; ! = a repeat was not active. Compounds with a hit are over-represented: about 2.9% of the library has one in this group of screens.

CN(C)S(=O)(=O)N1CCN(S(=O)(=O)c2ccc3ccccc3c2)CC1	none
Cc1ccc(C(=O)NCC#N)cc1	none
O=C(NC(c1ccc(F)cc1)c1ccc2ccccc2n1)C1CCN(Cc2ccc(Oc3ccccc3)cc2)CC1 (centres undefined)	DRD3 antagonist -89 (no result: TSHR antagonist, B2AR arrestin)
O=C(Nc1ccccc1)c1ccc(Nc2c([N+](=O)[O-])cc([N+](=O)[O-])c3ccccc23)cc1	DRD3 antagonist -68
O=C(CN1C2=NCCCN2c2ccccc21)c1ccc(Br)s1	DRD3 antagonist -53.6
O=C(c1cc2ccccc2o1)N1CCN(C/C=C/c2ccccc2)CC1	DRD3 antagonist -78
Cc1ccc(OCCn2cc(C(=S)N3CCCC3)c3ccccc32)cc1C	DRD3 antagonist -54
CC1(C)C2CCC1(CS(=O)(=O)N1CCC(C(N)=O)CC1)C(=O)C2 (centres undefined)	none
O=C(C1CCCN(Cc2cccc(F)c2)C1)N1CCCCC1 (centres undefined)	DRD3 antagonist -73
CC(=O)Nc1ccc(OCC(O)CN2CCN(c3ccc(F)cc3)CC2)cc1 (centres undefined)	DRD3 antagonist inconclusive
C[C@@]12CCC3[C@@](CCC4[C@@]3(C)CCC[C@@]4(C)C(=O)N3CCOCC3)(CC1=O)C2 (some centres undefined)	D3 ag 31.4
CCc1nc2c(OCC(=O)c3ccc(F)cc3)cccn2c1N(C)C(=O)C(C)C	none (no result: TSHR antagonist, B2AR arrestin)
COc1ccc2c(c1)c1c(c(=O)n(-c3ccccc3C)c(=O)n1CC(=O)Nc1c(C)cccc1C)n2C	none (no result: TSHR antagonist, B2AR arrestin, DRD3 antagonist)
COC(=O)C1=CN(c2ccc(OC)cc2)C=C(C(=O)OC)C1c1ccc(C)c([N+](=O)[O-])c1	none
Oc1c(C(c2ccccn2)N2CCCCC2)cc(Cl)c2cccnc12 (centres undefined)	B2AR arrestin inconclusive, DRD3 antagonist -76
COc1ccc(OCC(=O)N2CCC(Cc3ccccc3)CC2)cc1	D3 ag 32
COC(=O)NC(=S)Nc1ccc(Oc2ccc(Cl)cc2)c(Cl)c1	DRD3 antagonist inconclusive
CCOc1ccc(NC(=O)CSc2nc(-c3ccccc3)c3cc(OCC)ccc3n2)cc1	none (no result: TSHR antagonist, B2AR arrestin, DRD3 antagonist)
CCCCCCSc1cc(-c2nc3ccc(C)cn3c2NCc2ccccc2)ccc1OC	D3 ag 61.8!
CN1c2ccc(Cl)cc2-c2nc(SCC(=O)NCc3ccc(F)cc3)ncc2S1(=O)=O	none (no result: TSHR antagonist, B2AR arrestin, DRD3 antagonist)
O=C(c1cc(-c2ccccc2Cl)nc2ccccc12)N1CCC1	none
Cc1ccc(S(=O)(=O)C/N=C(/NC(=S)N(c2ccccc2)c2ccccc2)c2ccccc2)cc1	DRD3 antagonist -56
COc1cc2ccccc2cc1C(=O)N1CCCCC1	none
Cc1cccn2c(Nc3ccccc3)c(-c3cccs3)nc12	none (no result: TSHR antagonist, B2AR arrestin, DRD3 antagonist)
OC(CN1CCC(Cc2ccccc2)CC1)c1ccccc1 (centres undefined)	DRD3 antagonist -88
COc1ccccc1NC(=O)c1ccc2c(c1)N(CC(=O)NC(C)(C)C)C(=O)C(C)(C)O2	none
CN1CCC(OC2c3ccccc3CCc3ccccc32)CC1	DRD3 antagonist -99 (no result: TSHR antagonist, B2AR arrestin)
CCCCCCSc1cc(-c2nc3cnccn3c2NCCCC)ccc1OC	D3 ag 104
NCCCC[C@H](NC(=O)[C@@H]1CCCN1C(=O)[C@@H]1CSSC[C@H](N)C(=O)N[C@@H](Cc2ccc(O)cc2)C(=O)N[C@@H](Cc2ccccc2)C(=O)N[C@@H](CCC(N)=O)C(=O)N[C@@H](CC(N)=O)C(=O)N1)C(=O)NCC(N)=O	none (no result: TSHR antagonist, B2AR arrestin, DRD3 antagonist)
COc1cccc(-c2oc3c(c2C(=O)OCCN2CCCCC2)C(O)CCC3)c1 (centres undefined)	DRD3 antagonist -54.6 (no result: TSHR antagonist, B2AR arrestin)
Cc1cccc(NC(=O)CSC2=Nc3ccccc3C3=NC(CCC(=O)NCc4ccc(F)cc4)C(=O)N23)c1 (centres undefined)	none (no result: TSHR antagonist, B2AR arrestin, DRD3 antagonist)
Cc1ccc(OCc2ccc(C(=O)NCC3CCCO3)cc2)cc1C (centres undefined)	none
CCN(CC)S(=O)(=O)c1ccc(S(=O)(=O)Nc2ccc3c(c2)oc2ccccc23)cc1	DRD3 antagonist -58
N=c1c(C(=O)NCc2ccco2)cc2c(=O)n3ccccc3nc2n1Cc1ccccc1	DRD3 antagonist -51
CC(=O)c1ccc2c(c1)CC1(C2)Cc2cc3c(cc2C1)C(=O)CC3 (centres undefined)	none (no result: TSHR antagonist, B2AR arrestin)
OC(CNCC1COc2ccccc2O1)COc1ccccc1F (centres undefined)	DRD3 antagonist -78
COc1ccc(OCCN2CCC(C(=O)NC(c3ccc(F)cc3)c3ccc4ccccc4n3)CC2)cc1 (centres undefined)	DRD3 antagonist -70 (no result: TSHR antagonist, B2AR arrestin)
CC(C)(CN1CCN(Cc2ccccc2)CC1)NS(=O)(=O)c1ccc(Cl)cc1	DRD3 antagonist -61.5
COc1cccc(/C=N/Nc2ncnc3scc(-c4ccccc4)c23)c1OC	D3 ag 36
O=C(Nc1ccc(CN2CCCCC2)cc1)c1ccc(Br)o1	DRD3 antagonist -62
O=C(CSc1nc(-c2ccccc2)c(-c2ccccc2)o1)N1CCCCC1	none (no result: TSHR antagonist, B2AR arrestin)
CCCn1c2ccccc2c2cnn(CC(=O)Nc3ccc(C)cc3Br)c(=O)c21	none (no result: TSHR antagonist, B2AR arrestin, DRD3 antagonist)
CCOC(=O)N1CCC(Nc2c(OCC)c(=O)c2=O)CC1	none
